Inconclusive results are not listed. The source made the active and inactive calls. How the source made its calls: active means hit-call score of the fitted dose curve at least 0.9, where 1 is the maximum; inconclusive means response in the unintended direction; inactive means score below 0.9.

Sequence of mouse Cholecystokinin, CCK2 Receptor (CCKB), Cckbr (gene 12426) (P56481 whole entry, looked up): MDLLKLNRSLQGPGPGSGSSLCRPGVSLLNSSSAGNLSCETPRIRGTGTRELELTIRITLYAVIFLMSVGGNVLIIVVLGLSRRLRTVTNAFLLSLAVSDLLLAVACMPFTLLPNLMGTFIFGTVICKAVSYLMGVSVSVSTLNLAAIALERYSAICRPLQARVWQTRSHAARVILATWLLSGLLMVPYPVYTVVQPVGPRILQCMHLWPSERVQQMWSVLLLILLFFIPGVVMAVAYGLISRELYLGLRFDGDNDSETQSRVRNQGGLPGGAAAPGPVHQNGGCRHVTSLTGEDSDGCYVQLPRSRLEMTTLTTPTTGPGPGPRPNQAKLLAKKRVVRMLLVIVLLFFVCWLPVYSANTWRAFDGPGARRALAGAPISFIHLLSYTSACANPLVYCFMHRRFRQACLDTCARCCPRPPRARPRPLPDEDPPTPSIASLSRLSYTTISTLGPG
Sequence of guinea pig Bradykinin Receptor B2 (BK2), BDKRB2 (gene 100135486) (O70526 whole entry, looked up): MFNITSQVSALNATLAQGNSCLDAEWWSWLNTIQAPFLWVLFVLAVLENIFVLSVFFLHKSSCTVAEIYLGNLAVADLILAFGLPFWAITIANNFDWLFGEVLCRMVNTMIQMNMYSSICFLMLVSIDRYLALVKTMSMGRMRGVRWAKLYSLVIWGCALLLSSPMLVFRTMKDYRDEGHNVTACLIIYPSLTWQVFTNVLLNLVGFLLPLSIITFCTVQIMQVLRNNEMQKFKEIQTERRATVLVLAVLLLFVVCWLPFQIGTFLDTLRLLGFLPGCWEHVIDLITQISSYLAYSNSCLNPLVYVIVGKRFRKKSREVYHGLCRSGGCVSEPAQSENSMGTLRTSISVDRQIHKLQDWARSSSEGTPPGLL
Sequence of rat Adrenergic, Alpha 1, Non-selective Receptor (Adra1), Adra1a (gene 29412) (P43140 whole entry, looked up): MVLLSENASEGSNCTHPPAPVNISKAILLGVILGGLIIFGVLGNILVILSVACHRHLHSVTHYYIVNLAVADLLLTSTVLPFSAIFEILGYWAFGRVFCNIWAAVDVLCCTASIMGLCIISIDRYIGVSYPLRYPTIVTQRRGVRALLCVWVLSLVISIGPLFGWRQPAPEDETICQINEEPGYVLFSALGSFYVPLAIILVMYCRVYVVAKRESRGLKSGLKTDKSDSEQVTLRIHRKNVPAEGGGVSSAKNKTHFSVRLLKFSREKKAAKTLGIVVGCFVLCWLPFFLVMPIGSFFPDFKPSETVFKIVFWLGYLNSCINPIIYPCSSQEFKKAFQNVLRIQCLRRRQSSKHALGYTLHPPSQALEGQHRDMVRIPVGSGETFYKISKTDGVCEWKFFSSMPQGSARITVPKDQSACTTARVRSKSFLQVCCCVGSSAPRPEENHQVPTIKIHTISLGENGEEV

In the first test the test system is 5-hydroxytryptamine receptor 2C (pig). Kind of test: NVS_GPCR_p5HT2C: NovaScreen (NVS) G Protein-Coupled Receptor Assay for pig Serotonin, 5-Hydroxytryptamine Receptor 2C (5HT2C) (AID 2283288). The method in brief:
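Pig choroid plexus membranes; radioligand competitive binding, filter-based scintillation counting, read 1 h after dosing. Primary screen in duplicate at 25 uM; actives then run as concentration series; loss of signal versus DMSO baseline.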
What is called AC50 is the concentration at which the activity in the assay is half-maximal. Consider `CCOC(=O)[C@]1(c2ccccc2)Oc2ccccc2[C@@H]1N`, for which the AC50 was 1.29 µM (active).

As to `COC(=O)Nc1nc2ccccc2[nH]1`, the call was inactive.

For the compound `CC(C)(O)c1cnn2c(-c3ccc(F)c(-c4c(F)cccc4C#N)c3)cnc2n1`, the call was inactive.

On to `Cc1cccc(N)c1N`, for which the AC50 was 16.8 µM (active).

For the compound `Clc1ccc(C(c2ccc(Cl)cc2)C(Cl)Cl)cc1`, the compound was classed as inactive.

In the next test the target is rat Adrenergic, Alpha 1, Non-selective Receptor (Adra1), Adra1a (gene 29412) (UniProt P43140). Kind of test: NVS_GPCR_rAdra1_NonSelective: NovaScreen (NVS) G Protein-Coupled Receptor Assay for rat Adrenergic, Alpha 1, Non-selective Receptor (Adra1) (AID 2283289). The gist of the method:
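Rat forebrain membranes; radioligand displacement read by filter-based scintillation counting 1 h after dosing. Primary screen in duplicate at 25 uM; hits (e.g. ≥30% inhibition) rerun as concentration–response to 50 uM max. Fitted versus DMSO.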
As to `C=CCc1ccc2c(c1)OCO2`, the compound was called inactive.

As for `CCC[CH2][Sn]([Cl])([CH2]CCC)[CH2]CCC`, the AC50 is 8.26 µM (active).

For `[Cl-].[Cl-].[Hg+2]`, the AC50 was 2.86 µM (active).

As to `CCOC(=O)[C@]1(c2ccccc2)Oc2ccccc2[C@@H]1N`, the concentration at half-maximal activity (AC50) is 0.184 µM (active).

Regarding `O=C(Oc1ccc(Br)cc1)N1CCN2CCC1CC2`, the compound was called inactive.

On to `O=C(N[C@H](c1ccccc1)[C@@H]1CN2CCC1CC2)c1c(Cl)ccc(C(F)(F)F)c1Cl`, for which the AC50 is 23.6 µM (active).

The target in the next test is human Opioid Receptor Mu (Opiate Mu), OPRM1 (gene 4988) (UniProt P35372). Kind of test: NVS_GPCR_hOpiate_mu: NovaScreen (NVS) G Protein-Coupled Receptor Assay for human Opioid Receptor Mu (Opiate Mu) (AID 2283290).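 Further: hits lower bound tracer signal versus DMSO meaning displacement of the ligand.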 The method in brief: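 Cell-free radioligand binding to membranes from CHO cells expressing the receptor; bound tracer measured by filter-based scintillation counting 2.5 hours after dosing. Loss of signal versus DMSO baseline reflects displacement; primary screen at 25 uM in duplicate, actives followed up in concentration series.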
Sequence of human Opioid Receptor Mu (Opiate Mu), OPRM1 (gene 4988) (P35372 whole entry, looked up): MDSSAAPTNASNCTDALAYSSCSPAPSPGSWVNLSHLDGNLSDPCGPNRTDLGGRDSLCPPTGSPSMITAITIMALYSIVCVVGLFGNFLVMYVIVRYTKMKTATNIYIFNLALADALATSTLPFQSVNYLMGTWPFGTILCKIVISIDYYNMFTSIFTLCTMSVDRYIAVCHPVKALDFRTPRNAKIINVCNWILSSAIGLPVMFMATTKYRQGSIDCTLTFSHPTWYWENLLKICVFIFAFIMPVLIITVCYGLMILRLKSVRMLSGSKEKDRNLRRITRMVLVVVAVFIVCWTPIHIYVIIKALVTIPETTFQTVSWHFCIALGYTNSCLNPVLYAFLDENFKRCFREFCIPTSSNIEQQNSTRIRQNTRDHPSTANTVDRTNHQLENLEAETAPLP
Regarding `CCC[CH2][Sn]([Cl])([CH2]CCC)[CH2]CCC`, the result was inactive.

Consider `[Cl-].[Cl-].[Hg+2]`, for which the AC50 is 0.197 µM (active).

As for `CCOC(=O)[C@]1(c2ccccc2)Oc2ccccc2[C@@H]1N`, the AC50 is 13.1 µM (active).

With `CCCCCCCCn1sccc1=O`, the concentration at half-maximal activity (AC50) is 7.66 µM (active).

Consider `COP(=S)(OC)SCN1C(=O)c2ccccc2C1=O`, for which the call was inactive.

`O=[N+]([O-])c1ccc(Oc2ccc(Cl)cc2Cl)cc1`: the compound was classed as inactive.

As to `O=[N+]([O-])C(Br)(CO)CO`, the outcome was inactive.

`O=C(N[C@H](c1ccccc1)[C@@H]1CN2CCC1CC2)c1c(Cl)ccc(C(F)(F)F)c1Cl`: the AC50 was 10.1 µM (active).

Take `Nc1ccc(Cl)cc1N`: the AC50 is 39.5 µM (active).

On to `N#CC(Br)(Br)C(N)=O`, for which the outcome was inactive.

For another test, the target named is guinea pig Bradykinin Receptor B2 (BK2), BDKRB2 (gene 100135486) (UniProt O70526). Description: NVS_GPCR_gBK2: NovaScreen (NVS) G Protein-Coupled Receptor Assay for guinea pig Bradykinin Receptor B2 (BK2) (AID 2283292). The gist of the method:
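Radioligand displacement on guinea pig ileum membranes for 1 h, read by filter-based scintillation counting; loss of signal relative to DMSO. Compounds were screened in duplicate at 25 uM, and those passing the threshold were retested in concentration-response up to 50 uM.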
On to `CCC[CH2][Sn]([Cl])([CH2]CCC)[CH2]CCC`, for which the AC50 was 10.6 µM (active).

Turning to `[Cl-].[Cl-].[Hg+2]`, the AC50 is 25 µM (active).

Take `CCCSC(=O)N(CCC)CCC`: the result was inactive.

A further test has as its target mouse Cholecystokinin, CCK2 Receptor (CCKB), Cckbr (gene 12426) (UniProt P56481). Description: NVS_GPCR_mCKKBCentral: NovaScreen (NVS) G Protein-Coupled Receptor Assay for mouse Cholecystokinin, CCK2 Receptor (CCKB) (AID 2283293). The method in brief: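 Radioligand displacement binding on mouse forebrain membranes, 2 h exposure, filter-based scintillation counting. Primary screen in duplicate at 25 uM; actives (e.g. ≥30% inhibition) retested in concentration-response up to 50 uM; loss of binding signal relative to DMSO.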
Take `CCC[CH2][Sn]([Cl])([CH2]CCC)[CH2]CCC`: the AC50 is 2.25 µM (active).

With `[Cl-].[Cl-].[Hg+2]`, the AC50 is 38.6 µM (active).

As to `CCCCCOC(=O)c1ccccc1C(=O)OCCCCC`, the result was inactive.

Another test deals with guinea pig Serotonin, 5-Hydroxytryptamine Receptor 4 (5HT4), HTR4 (gene 100135548) (UniProt O70528). Description: NVS_GPCR_g5HT4: NovaScreen (NVS) G Protein-Coupled Receptor Assay for guinea pig Serotonin, 5-Hydroxytryptamine Receptor 4 (5HT4) (AID 2283294). The gist of the method: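 Guinea pig striatal membranes; radioligand competitive displacement, filtration and scintillation counting after 1 h. Primary screen in duplicate at 25 uM; actives then tested in concentration series; loss of binding signal fitted relative to DMSO.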
Sequence of guinea pig Serotonin, 5-Hydroxytryptamine Receptor 4 (5HT4), HTR4 (gene 100135548) (O70528 whole entry, looked up): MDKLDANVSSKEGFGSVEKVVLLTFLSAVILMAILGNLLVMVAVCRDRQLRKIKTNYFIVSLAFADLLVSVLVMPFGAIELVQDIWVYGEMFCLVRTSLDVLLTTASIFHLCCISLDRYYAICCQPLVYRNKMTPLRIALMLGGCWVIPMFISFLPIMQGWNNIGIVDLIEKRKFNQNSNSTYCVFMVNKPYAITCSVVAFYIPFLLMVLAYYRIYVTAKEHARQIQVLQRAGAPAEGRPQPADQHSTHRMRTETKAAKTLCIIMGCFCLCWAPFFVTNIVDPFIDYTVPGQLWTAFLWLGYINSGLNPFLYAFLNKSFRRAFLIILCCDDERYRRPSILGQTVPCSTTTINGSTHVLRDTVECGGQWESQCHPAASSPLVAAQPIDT
For `CCC[CH2][Sn]([Cl])([CH2]CCC)[CH2]CCC`, the AC50 is 3 µM (active).

On to `[Cl-].[Cl-].[Hg+2]`, for which the AC50 is 7.68 µM (active).

Take `CCOC(=O)[C@]1(c2ccccc2)Oc2ccccc2[C@@H]1N`: the AC50 was 4.94 µM (active).

In the case of `CCCCCCCCn1sccc1=O`, the AC50 is 20.2 µM (active).

On to `Cc1ccc(N)c(N)c1`, for which the compound was classed as inactive.

As to `O=C(Oc1ccc(Br)cc1)N1CCN2CCC1CC2`, the AC50 is 14.8 µM (active).

For the compound `CC(C)COC(=O)c1ccccc1C(=O)OCC(C)C`, the call was inactive.

On to `CCCCCOC(=O)c1ccccc1C(=O)OCCCCC`, for which the call was inactive.

(Values after PubChem BioAssay (EPA / NIEHS).)
